Source: PubChem
TEAD-YAP inh: TEAD-YAP interaction inhibition; HEK-TIYL cells, TEAD-Gal4/YAP UAS-luciferase luminescence; inhibition, % at 9.12 µM; actives 1.4% (n = 640,000); AID 1259422; in the data active = inhibition above about 32%;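 also: 0% = median of test compound wells and 100% = reference inhibitor wells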
MITF inh: inhibitors of human MITF | O75030 | AlphaScreen MITF homodimerization, bead proximity signal | inhibition, % at 2.6 µM | actives 0.91% (n = 650,000); in the data active = inhibition above about 50%;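 also: 0% = vehicle wells with protein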
FBW7 activator: activators of human E3 ligase FBW7; AlphaScreen FBW7–phospho-cyclin E peptide binding, activator screen; normalized activity (activation), % at 26.1 µM; actives 0.13% (n = 650,000); AID 1259310; in the data active = normalized activity above about 1.9%;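 also: purified mutant Fbw7 with reduced substrate affinity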
GPR151 activ: activates the human receptor GPR151 | Q8TDV0 | PathHunter beta-arrestin GPR151 cells, luminescence | activation, % at 11.2 µM | actives 1% (n = 650,000) | AID 1508602; in the data active = activation above about 4.9%;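 also: 0% = median of compound wells and 100% = cells with positive control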
Target sequence (Q8TDV0 whole entry, looked up): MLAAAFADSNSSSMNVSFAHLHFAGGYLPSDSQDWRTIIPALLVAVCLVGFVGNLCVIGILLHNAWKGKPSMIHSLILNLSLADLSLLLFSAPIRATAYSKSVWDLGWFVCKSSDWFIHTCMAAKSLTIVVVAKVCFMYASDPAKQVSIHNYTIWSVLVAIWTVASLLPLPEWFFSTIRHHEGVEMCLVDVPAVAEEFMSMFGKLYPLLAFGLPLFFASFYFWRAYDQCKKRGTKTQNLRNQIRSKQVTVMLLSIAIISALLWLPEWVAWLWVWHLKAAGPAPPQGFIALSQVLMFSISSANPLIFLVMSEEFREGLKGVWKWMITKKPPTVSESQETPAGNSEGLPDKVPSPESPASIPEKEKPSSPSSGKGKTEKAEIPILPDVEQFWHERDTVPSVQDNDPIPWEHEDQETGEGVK
An asterisk follows results filed as active; ! = not confirmed by another sample. Rows were chosen to be rich in hits. Some 3.4% of all compounds tested hit in one or more screens of this group.

SMILES	TEAD-YAP inh	MITF inh	FBW7 activator	GPR151 activ
CCC(=O)N[C@@H]1c2ccccc2C2(CCN(Cc3nccs3)CC2)[C@H]1OCCOC	2.5	-2.8	0.0	0.4
COc1ccc(O)c(/C=N/NC(=O)c2ccc(NC(=O)c3ccccc3Cl)cc2)c1	34.1*	0.6	0.0	2.2
COc1ccc(-c2csc(NC(=O)c3ccc(S(=O)(=O)N4CCOCC4)cc3)n2)c(OC)c1	41.3*	-12.1	0.1	0.1
Cc1cc(C=C2C(=O)c3ccccc3C2=O)c(C)n1-c1cc(C(=O)O)cc(C(=O)O)c1	-0.4	63.6*	-0.4	0.6
COc1cc(C2C(C#N)=C(N)Oc3c2ccc2ccccc32)cc(Cl)c1O (stereo not drawn)	63.6*	0.2	-0.1	0.9
Cc1ccc(NC(=O)/C=C/c2ccco2)nc1	24.1	3.1	0.1	-0.5
COCCn1c(C)cc(C(=O)COC(=O)c2ccc[nH]c2=O)c1C	62.0*	1.9	-0.1	0.4
C/C(=N\Nc1nc2ccccc2s1)c1ccc(O)cc1	-59.1	12.4	0.2	-0.9
Cc1nc2ccccc2n1CC(O)COc1ccc2ccccc2c1Br (stereo not drawn)	44.6*	5.8	0.1	-1.2
CC(=O)NC(=O)c1cc2ccccc2oc1=Nc1ccc(-c2nc3ccc(C)cc3s2)cc1	-0.1	5.0	0.0	0.7
O=C(NC1CC1)c1ccc(-c2nc(NCc3nc4ccccc4[nH]3)c3ncn(Cc4ccc(C(F)(F)F)cc4)c3n2)cc1	-8.9	-2.5	-0.3	-1.0
OC1CN2N=CC1(Cl)C2c1ccncc1 (stereo not drawn)	6.5	-0.5	0.1	-0.3
CC(C)(C)c1ccc(-c2cn(-c3ccccc3)c3[n+]2CCCS3)cc1	84.3*	4.0	-0.2	1.2
COc1cc(-c2[nH]nc3c2C(c2ccccc2Cl)C(C#N)=C(N)O3)cc(OC)c1OC (stereo not drawn)	16.1	-3.0	-0.2	-0.5
CC1(C)CC(=O)C2=C(C1)Nc1ccc3ncccc3c1C2c1cccc(Cl)c1Cl (stereo not drawn)	2.9	2.2	0.1	1.5
OC1CCC(Nc2nc(Nc3ccc(N4CCOCC4)cc3)c3ncn(-c4ccccc4)c3n2)CC1 (stereo not drawn)	37.8*	20.8	-0.4	1.0
O=C(Nc1cccc(N=Cc2cc([N+](=O)[O-])cc([N+](=O)[O-])c2O)c1)c1ccco1	-1.7	12.9	-0.1	0.5
CC(C)n1cnc2c(NC3CCN(Cc4ccccc4)CC3)nc(Nc3ccncn3)nc21	71.4*	14.7	0.3	-2.6
COc1ccc(-c2nc(NC3CCN(Cc4ccccc4)CC3)c3ncn(C(C)C)c3n2)cc1	-2.6	10.4	0.2	-2.8
Cc1nc(C)c(/C(O)=C/c2nc3ccccc3oc2=O)s1	-3.6	58.3*	0.6	-2.6
COC(=O)Cn1c(=O)c2c(nc3oc(C)c(C)n32)n(C)c1=O	8.7	2.7	0.5	2.3
O=C1CCCC2=C1C(c1cccc(Br)c1)Nc1ccc(C(=O)c3ccccc3)cc1N2 (stereo not drawn)	67.8*	7.3	0.0	1.0
COCCNC(=O)CNC(=S)N(Cc1ccccc1)Cc1cccs1	2.2	13.8	0.8	-1.3
COc1cccc(C2=CC(c3cc(Br)ccc3F)n3ncnc3N2)c1 (stereo not drawn)	47.1*	1.0	0.0	0.2
Oc1ccc(/C=N/Nc2ccc(Cl)nn2)c(O)c1O	5.2	103.5*	-0.6	-1.1
SMILES	TEAD-YAP inh	MITF inh	FBW7 activator	GPR151 activ
Nn1c2ccccc2n2cc(-c3ccc(Cl)cc3)nc12	56.3*	4.0	1.0	-5.8
O=C(Nc1ccc(F)c(F)c1)c1ccc(F)c(S(=O)(=O)N2CCCc3ccccc32)c1	43.1*	-14.1	0.0	0.6
CC1CCCN(Cc2nc3c(c(=O)n(C)c(=O)n3C)n2Cc2ccc(Cl)cc2)C1 (stereo not drawn)	-0.5	-3.5	0.0	-0.9
O=C1c2cccc3c(Cl)ccc(c23)C(=O)N1O	45.5*	1.1	-0.1	-2.0
O=C1Nc2cc(C(=O)N3CCN(Cc4ccc5c(c4)OCO5)CC3)ccc2NC1CSCc1ccc(F)cc1 (stereo not drawn)	48.0*	3.4	0.0	-0.6
COCCCNc1nc2nonc2nc1N(C)Cc1ccccn1	-5.7	-8.7	0.1	-0.3
CCOC(=O)c1c(NC(=O)c2ccc(F)cc2)sc(C(=O)Nc2cc(C(F)(F)F)ccc2Cl)c1C	9.0	12.1	-0.1	-0.5
OCC1CCCN1c1nc(NCc2nc3ccccc3[nH]2)c2ncn(-c3ccsc3)c2n1 (stereo not drawn)	72.2*	24.8	0.2	0.2
CCc1ccccc1NC(=O)CN(Cc1ccc(Br)cc1)S(=O)(=O)c1ccccc1	2.7	-0.3	0.0	-1.5
Cc1nc(N=Nc2ccc(S(=O)(=O)O)cc2S(=O)(=O)O)c(COP(=O)(O)O)c(C=O)c1O	2.8	74.8*!	0.1	1.5
COc1cccc(-c2cc(=O)c3cc(OC)ccc3o2)c1	70.1*	7.6	0.2	-10.1
CSc1ccc(CN2CCN(S(=O)(=O)c3ccc(F)cc3)CC2)cc1	4.7	44.9	0.7	-1.7
COc1ccc(NC(=O)CSc2nc3cc4c(cc3c(=O)n2CCCC(=O)NCc2ccc3c(c2)OCO3)OCO4)c(OC)c1	11.7	5.5	0.0	-0.9
Fc1ccc(Cn2cc(/C=N/n3cnnc3)c3ccccc32)cc1	-2.2	18.1	0.8	-1.6
Clc1ccc(-c2nc(-c3ccccn3)no2)c(Cl)c1	97.8*	8.1	0.3	-11.5
CCN(CC)S(=O)(=O)c1ccc(Cl)c(C(=O)Nc2sc3c(c2C#N)CCC3)c1	34.4*	1.5	0.7	0.3
Cc1cncc2cccc(NC3CCCN(C(=O)c4cccc(Br)c4)C3)c12 (stereo not drawn)	8.4	5.9	0.1	-1.4
Cc1ccccc1OCC(=O)Nc1ccc(-c2cc3ccccc3oc2=O)c(C)c1	44.7*	13.3	0.2	-0.5
CCCNC(=O)C(C)n1c2ccccc2c2cnn(C)c(=O)c21 (stereo not drawn)	0.4	-1.6	-0.1	-0.8
Cc1ccc(S(=O)(=O)Nc2ccccc2C(=O)Nc2nc(-c3ccc(Br)s3)cs2)cc1	52.9*	-4.6	0.0	1.0
CCN1/C(=C/c2ccc3cc(C)ccc3[n+]2CCO)Sc2ccccc21	58.0*	26.1	0.1	0.2
Cc1ccc2c(c1C)N[C@@H](c1ccc(C(=O)O)cc1)[C@H]1CC=C[C@@H]21	12.0	71.2*	-0.6	-0.6
COc1cccc(C2=CC(c3ccccc3OC(F)F)n3ncnc3N2)c1 (stereo not drawn)	51.9*	6.1	-0.1	-0.9
O=C(Nc1ccc(F)cc1F)c1c(O)c2ccccc2[nH]c1=O	-6.2	14.1	0.4	1.1
O=Cc1ccccc1OCCc1ccccc1	-1.6	-1.2	-0.1	0.6
SMILES	TEAD-YAP inh	MITF inh	FBW7 activator	GPR151 activ
CN1CCN(c2ccc(-c3cccc(C(=O)NCc4nc5ccccc5[nH]4)c3)cc2)CC1	68.0*	2.5	-0.1	2.7
CCOC(=O)c1[nH]c(C)c(C(=O)Nc2ccccc2OC)c1C	58.6*	17.3	0.9	-0.5
O=C(NCC(c1cccs1)N1CCOCC1)c1ccc(Cl)s1 (stereo not drawn)	57.3*	-8.0	-0.1	0.3
OC[C@@H]1CCCN1c1ccnc2c(-c3ccc(Cl)cc3)cnn12	85.1*	19.5	-0.2	-1.3
COc1ccc(CN(C)Cc2nc(CCc3ccccc3)no2)c2cccnc12	35.4*	5.8	0.6	-1.4
CCOC(=O)C1CCCn2c1nc1cc(-c3ccc(OC)cc3)sc1c2=O (stereo not drawn)	51.6*	16.4	0.6	-6.5
NC(=O)c1ccccc1Nc1cc(NC(=O)Cc2ccc(F)c(F)c2)ncc1Cl	83.2*	9.7	-0.1	-0.9
CCN(CC)c1ccc(/C=c2/sc3nc4ccccc4n3c2=O)cc1	45.9*	16.2	0.0	0.1
